In PubChem BioAssay (Tox21):
Records with an inconclusive call do not appear. Active and inactive are the calls of the source. Unless noted, calls follow the shape of the full dose curve.

How the values were obtained:
[1] = Nuclear factor erythroid 2-related factor 2/antioxidant responsive element (Nrf2/ARE) small molecule agonists: qHTS cell viability counter screen in human keratinocytes (AID 1919968; active = well fitted curve in the direction sought with a large enough effect in the repeat runs; an effect the other way counts as inactive or inconclusive; also: nearly all actives have a fitted effect of over 55% in size); details: KeratinoSens HaCaT ARE cells viability, CellTiter-Fluor, 24 h; series mostly up to 92.4 µM
In short: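 Seed 1,500 KeratinoSens cells per well, then incubate 5 h at 37 C/5% CO2. Add compounds in DMSO and incubate 23 h. Add CellTiter-Fluor, wait 1 h and read fluorescence.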

[2] = Nuclear factor erythroid 2-related factor 2/antioxidant responsive element (Nrf2/ARE) small molecule agonists: luciferase reporter gene qHTS assay in human keratinocytes (AID 1919969); details: KeratinoSens HaCaT ARE-luciferase, luminescence, 24 h; series mostly up to 92.4 µM; also: nearly all actives have a fitted effect of over 35% in size
[3] = biological target: Gonadotropin-releasing hormone receptor (Homo sapiens) (UniProt P30968); experiment: Human gonadotropin-releasing hormone receptor (GnRHR) small molecule agonists, calcium flux assay in GnRHR-HEK293 cells (AID 1920063); details: calcium flux fluorescence, agonist mode; series mostly up to 57.6 µM; also: nearly all actives have a fitted effect of over 35% in size
In short: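 Cells: HEK293 stably expressing human GnRHR. Steps: overnight (18 h) culture, 1 h calcium dye loading at 37 C, compound addition, kinetic fluorescence read at 480/540 nm. Each compound tested at 15 concentrations in triplicate.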

[4] = biological target: KiSS-1 receptor (Homo sapiens) (UniProt Q969F8); experiment: Human kisspeptin (KISS1R) small molecule agonists, calcium flux assay in KISS1R-HEK293 cells (AID 1920064; active = well fitted curve in the direction sought with a large enough effect in the repeat runs; an effect the other way counts as inactive or inconclusive); details: KISS1R-HEK293, calcium flux fluorescence, agonist; series mostly up to 76.8 µM
In short: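 Cells plated and incubated 18 h; dye added, 1 h at 37 C; compounds in DMSO pinned in; signal read at 480/540 nm every second for 3 min. Each compound tested at 15 concentrations in triplicate.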

[5] = G protein-coupled receptor (GPCR) small molecule agonists, calcium flux assay: HEK293 wild type cell line counter screen (AID 1920065); details: HEK293 WT calcium flux, fluorescence, agonist mode; series mostly up to 57.6 µM
In short: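 Counter-screen of the Tox21 10K library for non-specific calcium release: dye-loaded cells received compounds in DMSO and were monitored by kinetic fluorescence (480/540 nm, 3 min). Fifteen concentrations, run in triplicate.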

[6] = p53 small molecule agonists, cell-based qHTS assay with human liver microsomes (AID 1963577); details: HCT-116 p53RE-bla with human liver microsomes, ratio, 16 h; series mostly up to 66 µM
In short: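 Cells carrying a p53-responsive bla reporter were rested 5 h (37 C, 5% CO2) before compound transfer. Human liver microsomes plus NADPH, 0.5 mg/mL final apiece, supplied metabolism during the 16 h 37 C exposure.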

[7] = p53 small molecule agonists, cell-based qHTS assay with rat liver microsomes (AID 1963578); details: HCT-116 p53RE-bla, beta-lactamase ratio, 16 h; series mostly up to 66 µM
In short: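 Fluorescence from a beta-lactamase reporter under a p53 response element was measured after cells had been incubated 16 h at 37 C with test compound and rat liver microsomes plus NADPH (0.5 mg/mL final each).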

[8] = p53 small molecule agonists, cell-based qHTS assay with human liver microsomes: qHTS cell viability counter screen (AID 1963579); details: p53RE-bla HCT-116 viability, ATP luminescence, 16 h, HLM; series mostly up to 66 µM; also: nearly all actives have a fitted effect of over 45% in size
In short: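 Seed p53RE-bla cells at 4,000 per well; incubate 5 h at 37 C; add compound, human liver microsomes and NADPH; incubate 16 h at 37 C; add CellTiter-Glo; after 30 min at room temperature, read luminescence.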

[9] = p53 small molecule agonists, cell-based qHTS assay: qHTS cell viability counter screen (AID 1963581); details: p53RE-bla HCT-116 viability, ATP luminescence, 16 h; series mostly up to 66 µM; also: nearly all actives have a fitted effect of over 45% in size
In short: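 Cells: HCT-116 with p53 response element-driven beta-lactamase. Treatment: 16 h, 37 C, compounds in DMSO. Read: CellTiter-Glo luminescence after 30 min RT.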

[10] = p53 small molecule agonists, cell-based qHTS assay (AID 1963582; active = well fitted activation curve with a large enough effect in the signal ratio in the repeat runs, not every such curve was filed as active; the % refers to the signal ratio); details: HCT-116 p53RE-bla reporter, beta-lactamase FRET ratio, 16 h; series mostly up to 66 µM
In short: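 Quantitative HTS in p53RE-bla cells: after a 5 h settling period, compounds delivered in DMSO were left on cells for 16 h at 37 C, and reporter induction was measured as fluorescence following 2 h substrate loading.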

[11] = biological target: 5-hydroxytryptamine receptor 2A (Homo sapiens) (UniProt P28223); experiment: 5-hydroxytryptamine receptor 2A (HTR2A) small molecule antagonists, cell-based qHTS assay (AID 1963586); details: HTR2A-CHO cells, DOI-induced calcium flux, fluorescence; series mostly up to 61.5 µM; also: nearly all actives have a fitted effect of over 45% in size
In short: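 Antagonist-mode intracellular calcium assay: DOI (4 nM) added after 5 min compound pre-incubation at room temperature to dye-loaded HTR2A-CHO cells. Fluorescence followed for 3 min, sampled every second.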

[12] = biological target: 5-hydroxytryptamine receptor 2A (Homo sapiens) (UniProt P28223); experiment: 5-hydroxytryptamine receptor 2A (HTR2A) small molecule agonists, cell-based qHTS assay (AID 1963587); details: HTR2A-CHO cells, calcium flux fluorescence, agonist mode; series mostly up to 76.8 µM; also: nearly all actives have a fitted effect of over 30% in size
In short: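 HTR2A-CHO cells, plated 18 h at 37 C/5% CO2, dye-loaded 1 h at 37 C; compounds in DMSO added by pin tool (agonist mode). Intracellular calcium flux read as kinetic fluorescence on FDSS over 2 min at 1 s intervals.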

[13] = biological target: Muscarinic acetylcholine receptor M1 (Homo sapiens) (UniProt P11229); experiment: Cholinergic receptor muscarinic 1 (CHRM1) small molecule agonists, cell-based qHTS assay (AID 1963589); details: CHRM1-CHO cells, agonist mode, calcium flux fluorescence; series mostly up to 76.8 µM; also: nearly all actives have a fitted effect of over 35% in size
In short: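 Agonist-mode qHTS in CHO cells stably carrying human muscarinic M1. Intracellular calcium is tracked by fluorescence every second after compound transfer; each compound runs at 15 concentrations in three independent runs.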

[14] = cAMP Responsive Elements (CRE) small molecule agonists, cell-based qHTS assay (AID 1963590); details: CRE-bla HEK293T, beta-lactamase FRET ratio, 3 h; series mostly up to 92.4 µM
In short: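 Agonist mode qHTS in CRE-bla HEK 293T cells: compounds dosed from DMSO for 3 h at 37 C/5% CO2, followed by LiveBLAzer B/G FRET substrate for 2 h at room temperature.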

[15] = cAMP Responsive Elements (CRE) small molecule antagonists, cell-based qHTS assay (AID 1963591; active = well fitted inhibition curve with a large enough effect in the signal ratio in the repeat runs, not every such curve was filed as active; the % refers to the signal ratio); details: CRE-bla HEK293T, beta-lactamase FRET ratio; series mostly up to 92.4 µM
In short: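 Antagonist mode: test compounds are co-incubated with the adenylyl cyclase activator NKH477 (0.25 uM final) on CRE-bla HEK293T cells for 3 h at 37 °C, followed by LiveBLAzer substrate loading.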

[16] = biological target: Beta-2 adrenergic receptor (Homo sapiens) (UniProt P07550); experiment: Adrenergic beta2 receptor (ADRB2) small molecule antagonists, cell-based qHTS assay (AID 1963592); details: CHO-ADRB2 cells, isoproterenol-stimulated cAMP HTRF ratio, 0.5 h; series mostly up to 92.4 µM; also: nearly all actives have a fitted effect of over 50% in size
In short: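 Cells (CHO, stable ADRB2 overexpression) incubated 18-20hr at 37C; compounds added from DMSO; agonist mix (1nM isoproterenol, 100uM IBMX, 25uM Ro-20-1724) added; 0.5hr RT; d2-cAMP and anti-cAMP-cryptate added; 1hr RT; 665/615 nm read.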

[17] = biological target: D(2) dopamine receptor (Homo sapiens) (UniProt P14416); experiment: Dopamine D2 receptor (DRD2) small molecule agonists, cell-based qHTS assay (AID 1963594); details: HEK293-DRD2 cAMP HTRF, agonist mode, 30 min; series mostly up to 92.4 µM; also: nearly all actives have a fitted effect of over 35% in size
In short: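 HEK293 cells stably expressing DRD2 were cultured 24 h at 37 C, then given Ro20-1724 (0.1 mM final) and compounds for 10 min at room temperature. NKH477 (200nM) was then added for 30 min. cAMP was read by HTRF.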

[18] = biological target: D(2) dopamine receptor (Homo sapiens) (UniProt P14416); experiment: Dopamine D2 receptor (DRD2) small molecule antagonists, cell-based qHTS assay (AID 1963595; active = well fitted inhibition curve with a large enough effect in the signal ratio in the repeat runs, with a control signal flat; the % refers to the signal ratio); details: HEK293-DRD2 cAMP HTRF antagonist mode; series mostly up to 92.4 µM
In short: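 HEK293 cells stably expressing DRD2, preincubated with 0.1 mM Ro20-1724 and compounds 10 min, were stimulated with 200 nM NKH477 plus 12 nM quinpirole for 30 min at room temperature; cAMP measured by HTRF (665/620 nm).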

[19] = p53 small molecule agonists, cell-based qHTS assay with rat liver microsomes: qHTS cell viability counter screen (AID 1963580); details: p53RE-bla HCT-116 + rat microsomes, ATP viability, 16 h; series mostly up to 66 µM; also: nearly all actives have a fitted effect of over 45% in size
In short: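 In HCT-116 cells carrying a p53 response element-bla reporter, compounds were metabolically activated in situ by rat liver microsomes with NADPH over 16 h. Cell ATP content then served as the cytotoxicity measure.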

[20] = biological target: Muscarinic acetylcholine receptor M1 (Homo sapiens) (UniProt P11229); experiment: Cholinergic receptor muscarinic 1 (CHRM1) small molecule antagonists, cell-based qHTS assay (AID 1963588); details: CHRM1-CHO antagonist mode, calcium flux fluorescence; series mostly up to 61.5 µM; also: nearly all actives have a fitted effect of over 40% in size
In short: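 CHRM1-CHO calcium-flux assay, antagonist mode. Cells were seeded 18 h, dye-loaded 1 h at 37 C and given compound for 5 min at RT, then acetylcholine was added at 50nM. FDSS fluorescence was read 3 min; 15 concentrations, three runs.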

Measured: Potency

Chain of D(2) dopamine receptor (Homo sapiens) (P14416 whole entry, looked up): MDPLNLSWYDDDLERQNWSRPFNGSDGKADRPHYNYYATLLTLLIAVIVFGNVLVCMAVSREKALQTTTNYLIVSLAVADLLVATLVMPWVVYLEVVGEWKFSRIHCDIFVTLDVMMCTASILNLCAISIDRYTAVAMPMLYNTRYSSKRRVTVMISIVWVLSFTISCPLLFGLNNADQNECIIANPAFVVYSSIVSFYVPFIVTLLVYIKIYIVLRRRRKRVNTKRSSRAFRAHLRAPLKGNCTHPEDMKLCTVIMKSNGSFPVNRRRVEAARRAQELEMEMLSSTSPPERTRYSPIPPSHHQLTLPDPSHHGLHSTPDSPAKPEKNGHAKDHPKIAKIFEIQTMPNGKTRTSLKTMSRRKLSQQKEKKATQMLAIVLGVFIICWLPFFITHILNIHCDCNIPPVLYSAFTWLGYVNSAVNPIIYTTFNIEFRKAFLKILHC
Chain of Muscarinic acetylcholine receptor M1 (Homo sapiens) (P11229 whole entry, looked up): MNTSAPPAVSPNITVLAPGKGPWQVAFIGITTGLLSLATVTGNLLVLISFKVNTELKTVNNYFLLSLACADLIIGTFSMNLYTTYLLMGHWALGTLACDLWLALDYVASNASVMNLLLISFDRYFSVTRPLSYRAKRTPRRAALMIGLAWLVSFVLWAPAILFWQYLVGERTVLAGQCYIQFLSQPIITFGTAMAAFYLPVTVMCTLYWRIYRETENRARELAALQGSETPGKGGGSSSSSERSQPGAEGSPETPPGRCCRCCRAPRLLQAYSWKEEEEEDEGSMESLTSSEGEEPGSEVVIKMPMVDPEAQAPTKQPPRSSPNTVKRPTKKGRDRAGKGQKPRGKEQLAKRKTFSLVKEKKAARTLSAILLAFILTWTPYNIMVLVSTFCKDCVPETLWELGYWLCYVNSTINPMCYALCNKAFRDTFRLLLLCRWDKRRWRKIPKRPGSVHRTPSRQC
Chain of Gonadotropin-releasing hormone receptor (Homo sapiens) (P30968 whole entry, looked up): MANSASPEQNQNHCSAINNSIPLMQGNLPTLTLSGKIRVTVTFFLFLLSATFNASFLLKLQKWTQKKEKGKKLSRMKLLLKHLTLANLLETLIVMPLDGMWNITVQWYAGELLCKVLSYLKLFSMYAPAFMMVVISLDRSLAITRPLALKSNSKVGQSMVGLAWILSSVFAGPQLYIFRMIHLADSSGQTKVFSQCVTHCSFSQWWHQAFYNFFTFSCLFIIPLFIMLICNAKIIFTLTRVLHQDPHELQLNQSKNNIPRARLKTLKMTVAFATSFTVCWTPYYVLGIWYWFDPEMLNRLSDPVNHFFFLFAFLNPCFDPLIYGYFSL
Chain of KiSS-1 receptor (Homo sapiens) (Q969F8 whole entry, looked up): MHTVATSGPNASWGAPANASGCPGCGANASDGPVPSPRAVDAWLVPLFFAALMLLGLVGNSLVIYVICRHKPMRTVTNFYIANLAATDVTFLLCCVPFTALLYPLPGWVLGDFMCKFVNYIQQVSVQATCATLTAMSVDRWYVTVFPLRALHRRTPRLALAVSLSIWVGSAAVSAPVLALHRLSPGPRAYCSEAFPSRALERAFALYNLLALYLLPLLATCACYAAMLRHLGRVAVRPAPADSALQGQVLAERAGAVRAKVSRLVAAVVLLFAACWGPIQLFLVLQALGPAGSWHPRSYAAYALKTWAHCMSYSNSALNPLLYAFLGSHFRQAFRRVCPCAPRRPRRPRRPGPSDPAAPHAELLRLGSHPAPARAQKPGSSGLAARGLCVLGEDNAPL
Chain of 5-hydroxytryptamine receptor 2A (Homo sapiens) (P28223 whole entry, looked up): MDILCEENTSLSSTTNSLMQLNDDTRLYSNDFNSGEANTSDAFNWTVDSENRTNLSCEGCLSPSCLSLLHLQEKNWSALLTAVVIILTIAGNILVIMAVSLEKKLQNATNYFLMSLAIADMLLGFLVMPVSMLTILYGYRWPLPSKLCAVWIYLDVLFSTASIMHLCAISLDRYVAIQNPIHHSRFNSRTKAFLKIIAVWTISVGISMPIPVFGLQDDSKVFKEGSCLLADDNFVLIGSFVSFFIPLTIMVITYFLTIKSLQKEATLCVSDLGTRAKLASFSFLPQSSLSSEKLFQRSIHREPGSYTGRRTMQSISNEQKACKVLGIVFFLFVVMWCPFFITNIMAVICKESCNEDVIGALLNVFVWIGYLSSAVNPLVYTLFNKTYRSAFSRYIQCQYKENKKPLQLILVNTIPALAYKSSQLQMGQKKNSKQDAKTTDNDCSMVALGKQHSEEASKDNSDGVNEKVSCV
Chain of Beta-2 adrenergic receptor (Homo sapiens) (P07550 whole entry, looked up): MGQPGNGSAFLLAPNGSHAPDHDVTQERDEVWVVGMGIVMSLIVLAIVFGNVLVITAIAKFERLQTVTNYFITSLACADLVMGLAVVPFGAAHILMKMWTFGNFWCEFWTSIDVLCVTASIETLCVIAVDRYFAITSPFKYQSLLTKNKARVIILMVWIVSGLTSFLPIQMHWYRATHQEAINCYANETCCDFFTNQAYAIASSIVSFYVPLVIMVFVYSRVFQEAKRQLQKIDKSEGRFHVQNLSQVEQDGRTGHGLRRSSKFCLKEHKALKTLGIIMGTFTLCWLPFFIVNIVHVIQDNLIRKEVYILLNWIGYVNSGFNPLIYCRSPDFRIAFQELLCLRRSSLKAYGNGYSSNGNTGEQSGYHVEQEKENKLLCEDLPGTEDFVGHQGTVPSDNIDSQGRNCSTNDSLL

CCCCOC(=O)C(C)O (centres undefined)
inactive: [1] | [2] | [3] | [4] | [5] | [6] | [7] | [8] | [9] | [10] | [11] | [12] | [13] | [14] | [15] | [16] | [17] | [18]

CC[N+](CC)(CC)Cc1ccccc1
inactive: [1] | [2] | [3] | [4] | [5] | [6] | [7] | [19] | [9] | [10] | [11] | [12] | [20] | [13] | [14] | [15] | [16] | [17] | [18]

COc1ccc(S(=O)(=O)N2c3ccc(Cl)cc3[C@@](O)(c3ccccc3Cl)[C@H]2C(=O)N2CCC[C@@H]2C(N)=O)cc1OC
inactive: [1] | [2] | [3] | [4] | [5] | [6] | [7] | [19] | [9] | [10] | [11] | [12] | [20] | [13] | [14] | [15] | [17] | [18]

CC(O)c1ccccc1 (centres undefined)
inactive: [1] | [2] | [3] | [4] | [5] | [6] | [7] | [19] | [9] | [10] | [11] | [12] | [20] | [13] | [14] | [15] | [16] | [17] | [18]

COC(=O)CC#N
inactive: [1] | [2] | [3] | [4] | [5] | [6] | [7] | [19] | [9] | [10] | [11] | [12] | [20] | [13] | [14] | [15] | [16] | [17] | [18]

CC(C)CCCCCCOC(=O)c1ccc(C(=O)OCCCCCCC(C)C)c(C(=O)OCCCCCCC(C)C)c1
inactive: [1] | [2] | [3] | [4] | [5] | [6] | [7] | [19] | [9] | [10] | [11] | [12] | [20] | [13] | [14] | [15] | [16] | [17]

Cc1cc(OI)c(C(C)C)cc1-c1cc(C(C)C)c(OI)cc1C
inactive: [1] | [2] | [3] | [4] | [5] | [6] | [7] | [19] | [9] | [10] | [11] | [12] | [20] | [13] | [15] | [16] | [17] | [18]
